# Experimental data published in PubChem BioAssay (NCATS).
# Results filed as inconclusive are left out. Entries that show only a call come without a potency. Calls of active or inactive are those of the source. Calls follow the shape of the dose curve; as a rule, active = well fitted activation curve with a large enough effect; inconclusive = small, poorly fitted or top-dose-only effect; inactive = flat fitted curve, though single readings scatter. Where a SMILES comes first, the peptide text is derived from it. The star is where a group is joined. AMC = Cc1cc(=O)oc2cc(N*)ccc12; Cbz = O=C(OCc1ccccc1)*
# Test: Primary redox qHTS assay for identification of artifact compounds. (AID 1845223)
# Conditions: Amplex Red/HRP redox cycling with DTT, fluorescence; series mostly up to 53.8 µM
# Procedure, shortened: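 Redox-cycling detection via DTT (250 uM final) oxidation coupled to Amplex Red (25 uM)/HRP (250 mU/mL) in HBSS. 15 min preincubation plus 30 min after DTT, room temperature. Ex/Em 525/598 nm; 4-parameter Hill fit against DMSO and 10 uM DA3003.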
Compound,Potency,redox activity (% of DA3003)
COC(=O)C1=COC(OC2OC(CO)C(O)C(O)C2O)C2C(COC(=O)/C=C/c3ccc(O)cc3)C(O)C(O)C12 (centres undefined),inactive,
Cc1oc(S(=O)(=O)N2CCCCC2)cc1NC(=O)Nc1ccccc1,inactive,
CCC/C=C1\OC(=O)C2=C1CCC(O)C2O (centres undefined),inactive,
Cc1ccc(COC(=O)N2CC[C@@H](CNc3ncccn3)[C@@H](F)C2)cc1,inactive,
CC1(C)CC[C@]2(C(=O)O[C@@H]3O[C@H](CO)[C@@H](O)[C@H](O)[C@H]3O)CC[C@]3(C)C(=CCC4[C@@]5(C)C[C@@H](O)[C@H](O)[C@@](C)(CO)C5[C@H](O)C[C@]43C)C2C1 (some centres undefined),inactive,
O=C(O)[C@H]1Cc2ccccc2CN1,,-3.86% [at 6.41 µM] (inactive)
COC(=O)C1=CO[C@@H](O[C@@H]2O[C@H](CO[C@@H]3O[C@H](CO)[C@@H](O)[C@H](O)[C@H]3O)[C@@H](O)[C@H](O)[C@H]2O)[C@@H]2C(CO)=CC[C@H]12,inactive,
COc1cc(Nc2nc3c(s2)CCCC3c2ccccc2)ccc1-n1cnc(C)c1 (centres undefined),,-0.384% [at 11.5 µM] (inactive)
CC1=CC[C@@]2(C)CC[C@@](O)(C(C)C)[C@@H]2[C@@H](O)C1,inactive,
C[C@@H]1O[C@@H](O[C@H]2[C@H](OC(=O)[C@]34CCC(C)(C)C[C@H]3C3=CCC5[C@@]6(C)C[C@@H](O)[C@@H](O)[C@@](C)(CO)C6[C@H](O)C[C@@]5(C)[C@]3(C)CC4)OC[C@H](O)[C@@H]2O)[C@H](O)[C@H](O)[C@H]1O[C@@H]1OC[C@@H](O)[C@H](O[C@H]2O[C@H](C)[C@@H](O)[C@H](O)[C@@H]2O)[C@H]1O (some centres undefined),,18.5% [at 11.5 µM] (inactive)
CC[C@H]1OC(=O)[C@H](C)[C@@H](O[C@H]2C[C@@](C)(OC)[C@@H](O)[C@H](C)O2)C(C)[C@@H](O[C@@H]2O[C@H](C)C[C@H](N(C)C)[C@H]2O)[C@](C)(O)C[C@@H](C)CN(C)[C@H](C)[C@@H](O)[C@]1(C)O (some centres undefined),inactive,
COCCN1CCC(C(=O)NO)(S(=O)(=O)c2ccc(Oc3ccc(OC(F)(F)F)cc3)cc2)CC1,inactive,
CCC(C)C(C(=O)O)N1Cc2c(OCC=C(C)C)c(C)c(OC)c(C(=O)O)c2C1=O (centres undefined),inactive,
CC(C)=C1C[C@@]2(C)C(=CC1=O)CC[C@@H](O)[C@@H]2C,inactive,
CC1(C)CCC2(C(=O)O)C(O)CC3(C)C(=CCC4C5(C)CCC(OC6OC(CO)C(O)C(O)C6OC6OC(CO)C(O)C(O)C6OC6OCC(O)(CO)C6O)C(C)(C)C5CCC43C)C2C1 (centres undefined),,17% [at 11.5 µM] (inactive)
CC(C)=C1CC2[C@](C)(CC[C@@H](OC(=O)C3(C)OC3C)[C@@]2(C)O)CC1=O (some centres undefined),inactive,
Cc1cc(=O)oc2cc(NC(=O)[C@H](CCC(=O)O)NC(=O)[C@H](CC(C)C)NC(=O)[C@H](CC(C)C)NC(=O)OCc3ccccc3)ccc12 (Cbz-Leu-Leu-Glu-{AMC}),inactive,
C=C1CCC2C(C)(C(=O)OC)CCCC2(C)C1CCC1=CCOC1=O (centres undefined),inactive,
O=C(O[C@@H]1O[C@H](CO)[C@@H](O)[C@H](O)[C@H]1O)c1ccccc1,inactive,
CC(=O)O[C@@H]1[C@H](OC(C)=O)C[C@@]2(C)C(CC[C@@H](C)[C@]23Cc2c(O)cc4c(c2O3)CN([C@@H](CCC(=O)O)C(=O)O)C4=O)C1(C)C (some centres undefined),inactive,

Compound,Potency,redox activity (% of DA3003)
CC(C)(C)NS(=O)(=O)c1ccc(-c2ccc3[nH]nc(N)c3c2)cc1,inactive,
N#Cc1cc(-c2n[nH]c(-c3ccncc3)n2)ccn1,inactive,
CC(C)=CCC[C@](C)(O[C@@H]1O[C@H](CO)[C@@H](O)[C@H](O)[C@H]1O)[C@H]1CC[C@]2(C)[C@@H]1[C@H](O)CC1[C@@]3(C)CC[C@H](O)C(C)(C)C3[C@@H](O[C@@H]3O[C@H](CO)[C@@H](O)[C@H](O)[C@H]3O[C@@H]3O[C@@H](C)[C@H](O)[C@@H](O)[C@H]3O)C[C@]12C (some centres undefined),,5.49% [at 11.5 µM] (inactive)
CC(=O)OC1C(CO)OC(O[C@H]2[C@H](OC(=O)[C@]34CCC(C)(C)C[C@H]3C3=CCC5[C@@]6(C)CC[C@H](O[C@@H]7O[C@H](C(=O)O)[C@@H](O)[C@H](O[C@@H]8OC[C@@H](O)[C@H](O)[C@H]8O)[C@H]7O[C@@H]7O[C@H](CO)[C@H](O)[C@H](O)[C@H]7O)[C@@](C)(C=O)C6CC[C@@]5(C)[C@]3(C)C[C@H]4O)O[C@H](C)[C@H](OC3OC(C)C(OC4OCC(O)C(O)C4O)C(O)C3O)[C@@H]2O)C(O)C1O (some centres undefined),,3.62% [at 11.5 µM] (inactive)
CC1=CC(=O)CC(C)(C)C1CO[C@@H]1O[C@H](CO)[C@@H](O)[C@H](O)[C@H]1O (some centres undefined),inactive,
CC1(C)C2CC[C@@]34CC(CC[C@H]3[C@]2(C)CC[C@@H]1O[C@@H]1O[C@H](CO)[C@@H](O)[C@H](O)[C@H]1O)[C@](C)(O)C4 (some centres undefined),inactive,
O=C(OCC1OC(Oc2ccc(O)cc2COC(=O)C2(O)C(O)CCC(=O)C2OC(=O)C2C=CCC2)C(OC(=O)C2C=CCC2)C(O)C1O)C1C=CCC1 (centres undefined),inactive,
COC(=O)C[C@@H]1C(C(=O)O)=CO[C@@H](O[C@@H]2O[C@H](CO)[C@@H](O)[C@H](O)[C@H]2O)/C1=C\COC(=O)/C=C/c1ccc(O)c(OC)c1,inactive,
C=C1CC[C@@]2(OC1)O[C@H]1CC3C4CC=C5C[C@@H](O[C@@H]6O[C@@H](C)[C@H](O)[C@@H](O)[C@H]6O)C[C@@H](O[C@@H]6O[C@H](C)[C@H](O)[C@H](O)[C@H]6O[C@@H]6O[C@@H](C)[C@H](O)[C@@H](O)[C@H]6O)[C@]5(C)C4CC[C@]3(C)[C@H]1[C@@H]2C (some centres undefined),,1.1% [at 11.5 µM] (inactive)
CC(C)(CC(=O)N1CCCC1)NCC(=O)N1C[C@@H](F)C[C@H]1C#N,inactive,
CC1C2=CC(=O)OC2(O)CC2C1C(OC(=O)c1ccccc1)C(OC(=O)c1ccccc1)C1(O)C2(C)CCC(O)C1(C)C(=O)O (centres undefined),inactive,
CCC[C@H](N[C@@H](C)C(=O)N1[C@H](C(=O)O)C[C@@H]2CCCC[C@@H]21)C(=O)O,inactive,
CC(C)=CCc1c(O)cc2oc3cc(C)cc(O)c3c2c1C,inactive,
Cc1cc(-n2c(=O)[nH]c(=O)n(C)c2=O)ccc1Oc1ccc(SC(F)(F)F)cc1,inactive,
C/C=C(/C)C(=O)OC1C2OC2C2(CO2)C2C3OC(=O)C(C)C3CCC12C (centres undefined),inactive,
CC1=C2CC(=O)C(C)CC/C=C(\C)CC2OC1=O (centres undefined),inactive,
CC(=O)O[C@H]1C[C@@H](O)C(C)(C)C2C[C@@H](OC(C)=O)[C@@]3(C)C4=CCC(C(CO)CC(O)C5OC5(C)C)[C@]4(C)CCC3[C@]21C (some centres undefined),inactive,
C[C@@H]1O[C@@H](O[C@H]2[C@H](O[C@H]3[C@H](O[C@H]4CC[C@@]5(C)C(CC[C@]6(C)C5CC=C5[C@@H]7CC(C)(C)C[C@@H](O)[C@]7(C)CC[C@]56C)[C@@]4(C)CO)O[C@H](C(=O)O)[C@@H](O)[C@@H]3O)O[C@H](C(=O)O)[C@H](O)[C@@H]2O)[C@H](O)[C@H](O)[C@H]1O (some centres undefined),,-2.66% [at 11.5 µM] (inactive)
Fc1ccccc1-c1nc2ccn(Cc3ccc(-c4ccc(C(F)(F)F)cc4C(F)(F)F)nn3)cc-2n1,inactive,
